High-throughput results from PubChem.
Most compounds without a hit are left out; they make up all but 7.7% or so of the library.
Tb PYK inh = inhibitors of Trypanosoma brucei pyruvate kinase. Potency, µM (series often up to 76.8 µM), for the others: at the highest dose activity, negative = inhibition, hits mostly inhibitors. 0.12% of 410,000 active. TbPYK enzyme, Kinase-Glo Plus ATP luminescence, 45 min; further: potency means the concentration at half of the fitted maximal effect; nearly all actives have a fitted effect of over 50% in size
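Assay buffer: 50 mM TEA pH 7.2, 100 mM KCl, 10 mM MgCl2, 0.05% BSA, 0.01% Tween-20. Pyruvate kinase from T. brucei plus substrate met compound, then ADP (130 uM final). Luminescence was read post 45 min RT.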
Sm TGR block = inhibitors of Schistosoma mansoni thioredoxin glutathione reductase. Q962Y6. purified TGR, DTNB reduction, TNB absorbance 405 nm. Potency, µM (highest dose often 114 µM), without a hit: at the top dose activity change, negative = inhibition, hits mostly inhibitors. 3% of 360,000 active; further: potency means the concentration at half of the fitted maximal effect; nearly all actives have a fitted effect of over 60% in size
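Kinetic colorimetric format: TGR-catalysed, NADPH-driven DTNB reduction monitored via TNB absorbance. Enzyme dispensed at 20 nM; compound exposure 15 min at room temperature before reaction start.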
Giardia FBPA inh = blocks Giardia fructose-bisphosphate aldolase activity; Potency, µM (series often up to 59.6 µM), without a hit: at the highest dose activity, negative = inhibition, hits mostly inhibitors; 0.71% of 290,000 active; AID 2451; A8B2U2; purified Giardia FBPA; further: potency means the concentration at half of the fitted maximal effect; nearly all actives have a fitted effect of over 55% in size
Target sequence (A8B2U2 whole entry, looked up): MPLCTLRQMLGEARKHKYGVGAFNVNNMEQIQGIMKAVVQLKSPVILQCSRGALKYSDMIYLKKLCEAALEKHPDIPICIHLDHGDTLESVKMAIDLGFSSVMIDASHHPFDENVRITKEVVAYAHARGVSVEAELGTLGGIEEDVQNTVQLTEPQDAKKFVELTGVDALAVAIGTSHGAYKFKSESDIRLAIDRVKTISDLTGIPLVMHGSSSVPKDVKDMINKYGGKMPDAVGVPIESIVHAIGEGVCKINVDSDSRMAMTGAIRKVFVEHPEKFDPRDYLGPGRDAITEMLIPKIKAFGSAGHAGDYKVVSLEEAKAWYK
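Giardia FBPA (40 nM reagent) was preincubated 10 min at RT with compound (up to 57.5 uM final), then substrate plus GAPDH/TPI/NAD/arsenate coupling system with diaphorase/resazurin was added; resorufin fluorescence (525/598 nm) was read after 20 min.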
HCMV inh = inhibitors of human cytomegalovirus; activity change, negative = inhibition, % at 57.5 µM; 4.5% of 410,000 active; HFF cells, HCMV-luciferase reporter, 72 h; hits give low values; in the data active means activity change below about -60%; inconclusive means no clear call, values can overlap the other calls; inactive means above about -39%
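Luciferase read-out from HCMV-luciferase-infected HFFs (MOI 1 PFU/cell) 72 h post infection at 37C; compounds added after 16 h cell attachment; activity normalized between buffer-only basal and Salinomycin (10uM) inhibitor controls.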
RE007 growth inh = less growth of the S. pombe RE007 Vpr strain; 0.21% of 360,000 active; S. pombe RE007 Vpr strain, BacTiter-Glo ATP luminescence, 24 h; Potency, µM (titrated, usually from 92.2 µM), without a hit: at the top dose activity change, negative = less growth, usual class: inhibitors; active means well fitted falling curve with a large enough effect; inconclusive means small, poorly fitted or top-dose-only effect; inactive means no such curve, though single readings can be large or run the other way; further: potency means the concentration at half of the fitted maximal effect; nearly all actives have a fitted effect of over 50% in size
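Fission yeast strain RE007, carrying one chromosomally integrated HIV-1 vpr copy, was seeded at OD 0.01 in PMG+AL medium with 23 nL pinned compound. After 24 h at 30 °C and 99% humidity, viability was read by BacTiter-Glo luminescence.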
FMDV inh = blocks foot and mouth disease virus | FMDV antiviral cell-based qHTS | Potency, µM (titrated, usually from 57.9 µM), inactives show top-dose activity change, negative = inhibition, most hits filed as inhibitors | 1.2% of 410,000 active | AID 1159524; calls by dose curve; tested in HEK293T cells; further: read-out not given here; potency means the concentration at half of the fitted maximal effect; nearly all actives have a fitted effect of over 45% in size
An asterisk follows results filed as active; [ ] = another dose, or the depositor's remark. Unless noted, the call rests on the fitted dose curve; in most records, active means well fitted curve in the direction sought with a large enough effect; inconclusive means small, poorly fitted or top-dose-only effect, or another doubt; inactive means no such curve, though single readings can be large; an effect the other way counts as inactive or inconclusive. On the % scale 0 is the no-effect control and ±100 the full control effect.

`O=C(Oc1ccc2c(=O)c(Oc3ccc4ccccc4c3)coc2c1)c1cccnc1` gave Tb PYK inh 0%, Sm TGR block -19%, Giardia FBPA inh 7%, HCMV inh -6, RE007 growth inh 8% and FMDV inh 10%.
COC(=O)CSc1nnc(CNc2nc(-c3ccccc3)cs2)n1C was read as Tb PYK inh -19%, Sm TGR block -6%, Giardia FBPA inh -10%, HCMV inh -1, RE007 growth inh -6% and FMDV inh -18%.
COc1ccc(-n2nc3c(N4CCCC(C(=O)NCCc5ccccc5C)C4)nnc(C)c3c2C)cc1 (configuration not stated) was read as Tb PYK inh 0%, Sm TGR block -2%, HCMV inh -87* and FMDV inh -7%.
COc1cccc(NC(=O)C2CC(=O)N(Cc3ccco3)C2)c1 (configuration not stated) was read as Tb PYK inh 4%, Sm TGR block -12%, HCMV inh 50, RE007 growth inh -1% and FMDV inh 11%.
Screening CC(C)(C)C(=O)OCOC(=O)C1N2C(=O)CC2S(=O)(=O)C1(C)C (configuration not stated) returned Tb PYK inh 2%.
Screening Clc1ccc(-c2noc3ncnc(NCCc4ccccc4)c23)cc1 returned Tb PYK inh -8%, Sm TGR block -5%, HCMV inh inconclusive and FMDV inh -9%.
`C[C@]12C[C@@](C)(C=C1/C=C/c1ccccc1)C(=O)C[C@H]2c1ccccc1` gave Giardia FBPA inh 3%.
For O=C(Nc1ccc2c(c1)OCO2)C1CCN(Cc2cc3c(cc2O)OCO3)CC1 the results were Tb PYK inh -1%, Sm TGR block 2.8µM*, Giardia FBPA inh -23%, HCMV inh 33, RE007 growth inh 8% and FMDV inh -12%.
`CC(=O)c1ccc(NC(=O)CSc2nc(-c3ccccc3C)nc3c2c(=O)n(C)c(=O)n3C)cc1` gave Tb PYK inh 4%, Sm TGR block 50µM*, HCMV inh 10 and FMDV inh inconclusive.
Screening COc1ccc(CNC(=O)CCc2nnc3n(CC(C)C)c(=O)c4ccccc4n23)cc1 returned Tb PYK inh -9%, Sm TGR block 0%, HCMV inh 7 and FMDV inh -7%.
For CC(C)NC(=O)C1=CC(c2ccc3c(c2)OCO3)=NS(=O)(=O)N1C the results were Tb PYK inh -2%, Sm TGR block 0%, HCMV inh -3 and FMDV inh 3%.
For COC(=O)c1ccc(C2c3c(-c4ccc(Br)cc4)n[nH]c3C(=O)N2c2ccc(Cl)cc2)cc1 (configuration not stated) the results were Tb PYK inh -5%, Sm TGR block -5%, HCMV inh -103* and FMDV inh inconclusive.
`CC(C)(C)c1ccc(Oc2ccc(NC(=O)c3ccccc3C(=O)O)cn2)cc1` gave Tb PYK inh 1%, Sm TGR block inconclusive, Giardia FBPA inh 15%, HCMV inh -63*, RE007 growth inh 17% and FMDV inh inconclusive.
Screening COc1ccc(CC(=O)Nc2ccc(N3CCCC3)c(C)c2)cc1 returned Tb PYK inh 0%, Sm TGR block 50µM*, Giardia FBPA inh -14%, HCMV inh -22, RE007 growth inh 6% and FMDV inh 11%.
`CN1CC[C@]23c4c5ccc(O)c4OC2C(O)CCC3[C@H]1C5` (some centres not stated) gave Tb PYK inh 0%[157 µM].
O=C(CCn1c(=O)c2ccccc2n(CC(=O)Nc2ccc(F)cc2)c1=O)NCCc1ccccc1 was read as Tb PYK inh -1%, Sm TGR block 8%, HCMV inh 7 and FMDV inh -10%.
Screening COc1ccc(C2C(C#N)=C(C)NC3=C2S(=O)(=O)c2ccccc23)cc1 (configuration not stated) returned Tb PYK inh 3%, Sm TGR block 10%, Giardia FBPA inh -28%, HCMV inh -108*, RE007 growth inh 6% and FMDV inh -14%.
For Cc1cccc(C(=O)NCC2Cc3cc(F)cc(-c4cnccn4)c3O2)n1 (configuration not stated) the results were FMDV inh -15%.
